How the values were obtained:
Assay in all cases: DAPPL (digital affinity profiling via proximity ligation, sequencing); 10 mM Tris-HCl pH 7.5, 50 mM NaCl, 1 mM DTT, 4% glycerol, room temperature, 30 min; GST-TFs on glutathione beads, 16-mer random dsDNA library, 0.1% formaldehyde crosslink after washing; high values mean tight binding
FEV = molecular target: T1, FEV (Homo sapiens, UniProt Q99581 1-238); conditions: protein: recombinant; tags: N-terminal GST; dsDNA, one strand shown
T1 sequence: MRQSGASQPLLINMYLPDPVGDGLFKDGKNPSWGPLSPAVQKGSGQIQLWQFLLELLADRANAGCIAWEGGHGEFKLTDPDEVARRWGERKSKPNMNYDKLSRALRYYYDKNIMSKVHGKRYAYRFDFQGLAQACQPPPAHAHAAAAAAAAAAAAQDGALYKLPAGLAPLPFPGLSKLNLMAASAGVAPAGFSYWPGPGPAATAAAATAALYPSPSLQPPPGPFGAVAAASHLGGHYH
In short: (§1)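 Binding signal is each hexamer's read frequency for a factor divided by its frequency in the tag-only sample. The factors were GST-fused human transcription factors from yeast, captured on glutathione beads, DNA-barcoded and pooled with that sample. Pools were incubated with 200 nmole of a random double-stranded 16-mer DNA library in Tris/NaCl/DTT/glycerol buffer at room temperature for 30 min, then washed, crosslinked with 0.1% formaldehyde, proximity-ligated with BsaI/T4 ligase (1 h, 37 °C), PCR-amplified and sequenced on an Illumina NextSeq500.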

ETV5 = ETV5 (Homo sapiens, UniProt P41161 1-510); conditions: protein: recombinant; tags: N-terminal GST; dsDNA, one strand shown
In short: as §1

HSF1 = HSF1 (Homo sapiens, UniProt Q00613 1-529); conditions: protein: recombinant; tags: N-terminal GST; chain copies: 3; dsDNA, one strand shown
In short: as §1

SPIC = molecular target: T2, SPIC (Homo sapiens, UniProt Q8N5J4 1-248); conditions: protein: recombinant; tags: N-terminal GST; dsDNA, one strand shown
T2 sequence: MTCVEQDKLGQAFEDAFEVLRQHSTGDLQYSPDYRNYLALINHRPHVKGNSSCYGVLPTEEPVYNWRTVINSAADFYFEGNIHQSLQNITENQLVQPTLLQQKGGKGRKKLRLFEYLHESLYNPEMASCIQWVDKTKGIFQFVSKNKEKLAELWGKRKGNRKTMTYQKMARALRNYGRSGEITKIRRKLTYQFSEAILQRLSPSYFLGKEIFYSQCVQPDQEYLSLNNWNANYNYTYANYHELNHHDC
In short: as §1

ELF4 = ELF4 (Homo sapiens, UniProt Q99607 1-663); conditions: protein: recombinant; tags: N-terminal GST; dsDNA, one strand shown
In short: as §1

ELK4 = molecular target: T3, ELK4 (Homo sapiens, UniProt P28324-2 1-405); conditions: protein: recombinant; tags: N-terminal GST; dsDNA, one strand shown
T3 sequence: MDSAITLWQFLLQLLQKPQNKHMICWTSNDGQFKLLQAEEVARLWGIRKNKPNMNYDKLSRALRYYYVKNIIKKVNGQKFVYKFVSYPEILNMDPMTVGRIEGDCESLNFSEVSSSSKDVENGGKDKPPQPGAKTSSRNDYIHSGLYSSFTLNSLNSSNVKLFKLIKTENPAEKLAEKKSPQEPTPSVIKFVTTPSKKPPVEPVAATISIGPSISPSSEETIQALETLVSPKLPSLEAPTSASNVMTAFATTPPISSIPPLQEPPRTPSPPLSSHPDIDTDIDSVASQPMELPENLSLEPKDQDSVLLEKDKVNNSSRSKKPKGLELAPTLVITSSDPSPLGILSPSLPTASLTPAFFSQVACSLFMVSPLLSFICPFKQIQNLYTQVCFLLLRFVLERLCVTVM
In short: as §1

ETV2 = molecular target: T4, ETV2 (Homo sapiens, UniProt O00321 1-342); conditions: protein: recombinant; tags: N-terminal GST; dsDNA, one strand shown
T4 sequence: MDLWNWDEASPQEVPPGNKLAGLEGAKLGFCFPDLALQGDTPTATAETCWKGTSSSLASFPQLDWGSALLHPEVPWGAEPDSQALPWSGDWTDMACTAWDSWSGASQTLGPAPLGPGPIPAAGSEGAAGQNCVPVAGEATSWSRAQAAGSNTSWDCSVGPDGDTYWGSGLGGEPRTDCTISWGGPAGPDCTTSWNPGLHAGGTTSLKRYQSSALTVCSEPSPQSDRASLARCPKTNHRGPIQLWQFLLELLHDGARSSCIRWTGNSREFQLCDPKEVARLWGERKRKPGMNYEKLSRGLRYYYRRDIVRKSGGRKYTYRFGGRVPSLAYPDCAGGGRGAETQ
In short: as §1

ELF3 = molecular target: T5, ELF3 (Homo sapiens, UniProt P78545 1-371); conditions: protein: recombinant; tags: N-terminal GST; dsDNA, one strand shown
T5 sequence: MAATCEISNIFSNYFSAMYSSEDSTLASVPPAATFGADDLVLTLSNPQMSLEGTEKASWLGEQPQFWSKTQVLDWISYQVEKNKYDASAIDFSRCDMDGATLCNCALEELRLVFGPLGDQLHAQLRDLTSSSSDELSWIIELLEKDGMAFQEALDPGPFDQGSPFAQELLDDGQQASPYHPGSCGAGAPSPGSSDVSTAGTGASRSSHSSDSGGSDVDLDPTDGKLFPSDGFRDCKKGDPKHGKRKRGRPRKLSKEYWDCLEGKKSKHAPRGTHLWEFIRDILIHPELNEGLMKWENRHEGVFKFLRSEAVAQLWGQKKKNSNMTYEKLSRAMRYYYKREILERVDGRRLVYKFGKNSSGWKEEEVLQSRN
In short: as §1

CRX = CRX (Homo sapiens, UniProt O43186 1-299); conditions: protein: recombinant; tags: N-terminal GST; dsDNA, one strand shown
In short: as §1

ETV1 = ETV1 (Homo sapiens, UniProt P50549 1-477); conditions: protein: recombinant; tags: N-terminal GST; dsDNA, one strand shown
In short: as §1

ERF = molecular target: T6, ERF (Homo sapiens, UniProt P50548 1-548); conditions: protein: recombinant; tags: N-terminal GST; dsDNA, one strand shown
T6 sequence: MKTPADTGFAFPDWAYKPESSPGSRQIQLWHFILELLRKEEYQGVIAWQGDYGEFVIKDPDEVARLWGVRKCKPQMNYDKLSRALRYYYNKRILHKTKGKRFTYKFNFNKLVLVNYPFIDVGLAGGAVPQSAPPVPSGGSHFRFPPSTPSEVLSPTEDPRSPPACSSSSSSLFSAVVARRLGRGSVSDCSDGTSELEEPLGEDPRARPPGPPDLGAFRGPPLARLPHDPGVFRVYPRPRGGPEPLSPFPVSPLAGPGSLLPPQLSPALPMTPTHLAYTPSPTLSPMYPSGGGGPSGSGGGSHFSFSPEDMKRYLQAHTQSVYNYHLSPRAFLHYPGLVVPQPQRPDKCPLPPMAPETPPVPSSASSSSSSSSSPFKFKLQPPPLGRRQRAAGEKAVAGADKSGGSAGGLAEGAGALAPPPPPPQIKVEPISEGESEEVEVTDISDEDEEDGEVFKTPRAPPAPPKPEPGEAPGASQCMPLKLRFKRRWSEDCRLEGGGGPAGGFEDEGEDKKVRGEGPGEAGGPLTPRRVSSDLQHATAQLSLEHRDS
In short: as §1

ETV3L = molecular target: T7, ETV3L (Homo sapiens, UniProt Q6ZN32 1-361); conditions: protein: recombinant; tags: N-terminal GST; dsDNA, one strand shown
T7 sequence: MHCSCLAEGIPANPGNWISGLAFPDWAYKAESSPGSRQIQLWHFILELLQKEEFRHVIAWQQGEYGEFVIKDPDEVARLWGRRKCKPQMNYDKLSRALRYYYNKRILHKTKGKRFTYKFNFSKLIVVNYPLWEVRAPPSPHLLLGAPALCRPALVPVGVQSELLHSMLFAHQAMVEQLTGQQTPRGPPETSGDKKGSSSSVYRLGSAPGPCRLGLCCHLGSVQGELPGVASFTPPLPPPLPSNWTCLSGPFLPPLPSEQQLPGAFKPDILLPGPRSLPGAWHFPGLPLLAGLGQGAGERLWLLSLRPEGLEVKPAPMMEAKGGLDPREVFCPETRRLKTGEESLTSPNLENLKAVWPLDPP
In short: as §1

ETS2 = molecular target: T8, ETS2 (Homo sapiens, UniProt P15036 1-469); conditions: protein: recombinant; tags: N-terminal GST; dsDNA, one strand shown
T8 sequence: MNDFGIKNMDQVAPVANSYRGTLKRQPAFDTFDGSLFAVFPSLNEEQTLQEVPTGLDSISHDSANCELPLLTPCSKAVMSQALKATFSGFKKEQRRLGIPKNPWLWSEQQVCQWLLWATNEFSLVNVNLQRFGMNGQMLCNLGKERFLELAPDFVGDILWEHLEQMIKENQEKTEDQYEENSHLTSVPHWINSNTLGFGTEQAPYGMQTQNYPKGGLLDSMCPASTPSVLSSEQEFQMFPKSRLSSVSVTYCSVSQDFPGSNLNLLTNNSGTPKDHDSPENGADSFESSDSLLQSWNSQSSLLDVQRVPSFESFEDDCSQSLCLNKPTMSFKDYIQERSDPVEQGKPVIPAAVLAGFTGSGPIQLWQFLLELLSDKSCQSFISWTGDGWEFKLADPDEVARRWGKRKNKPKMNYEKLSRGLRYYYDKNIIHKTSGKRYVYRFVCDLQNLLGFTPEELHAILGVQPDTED
In short: as §1

SPDEF = molecular target: T9, SPDEF (Homo sapiens, UniProt O95238 1-335); conditions: protein: recombinant; tags: N-terminal GST; dsDNA, one strand shown
T9 sequence: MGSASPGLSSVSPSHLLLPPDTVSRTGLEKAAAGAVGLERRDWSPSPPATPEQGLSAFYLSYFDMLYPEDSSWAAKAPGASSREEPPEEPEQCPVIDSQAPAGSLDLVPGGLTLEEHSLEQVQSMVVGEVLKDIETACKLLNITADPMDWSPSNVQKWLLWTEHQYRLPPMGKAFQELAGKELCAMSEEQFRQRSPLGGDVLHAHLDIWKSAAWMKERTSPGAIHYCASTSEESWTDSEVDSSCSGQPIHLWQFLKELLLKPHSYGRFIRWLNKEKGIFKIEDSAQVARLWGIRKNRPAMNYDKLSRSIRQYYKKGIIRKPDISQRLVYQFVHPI
In short: as §1

ETV7 = molecular target: T10, ETV7 (Homo sapiens, UniProt Q9Y603 1-341); conditions: protein: recombinant; tags: N-terminal GST; dsDNA, one strand shown
T10 sequence: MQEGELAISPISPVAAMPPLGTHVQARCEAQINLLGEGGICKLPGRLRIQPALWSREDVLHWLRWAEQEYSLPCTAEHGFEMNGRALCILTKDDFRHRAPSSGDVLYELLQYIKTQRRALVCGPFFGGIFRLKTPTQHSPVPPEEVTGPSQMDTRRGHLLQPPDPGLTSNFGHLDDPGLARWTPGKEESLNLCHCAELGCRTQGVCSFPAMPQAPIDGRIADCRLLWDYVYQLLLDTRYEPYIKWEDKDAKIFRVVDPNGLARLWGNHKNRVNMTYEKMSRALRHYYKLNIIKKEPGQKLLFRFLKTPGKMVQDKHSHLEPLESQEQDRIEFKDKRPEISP
In short: as §1

ELF5 = molecular target: T11, ELF5 (Homo sapiens, UniProt Q9UKW6-2 1-255); conditions: protein: recombinant; tags: N-terminal GST; dsDNA, one strand shown
T11 sequence: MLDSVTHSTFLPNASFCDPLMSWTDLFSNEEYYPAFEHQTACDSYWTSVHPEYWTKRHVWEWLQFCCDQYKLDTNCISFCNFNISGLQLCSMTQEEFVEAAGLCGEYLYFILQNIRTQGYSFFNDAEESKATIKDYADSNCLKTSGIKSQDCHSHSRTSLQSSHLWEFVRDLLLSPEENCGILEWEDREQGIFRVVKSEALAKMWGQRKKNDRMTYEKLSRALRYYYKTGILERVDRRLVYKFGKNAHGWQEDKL
In short: as §1

ETV3 = molecular target: T12, ETV3 (Homo sapiens, UniProt P41162-2 1-143); conditions: protein: recombinant; tags: N-terminal GST; dsDNA, one strand shown
T12 sequence: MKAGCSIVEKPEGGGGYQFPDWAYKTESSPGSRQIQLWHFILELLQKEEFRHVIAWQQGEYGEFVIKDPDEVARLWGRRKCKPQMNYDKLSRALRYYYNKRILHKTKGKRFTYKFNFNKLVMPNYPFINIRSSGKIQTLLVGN
In short: as §1

ETV6 = ETV6 (Homo sapiens, UniProt P41212 1-452); conditions: protein: recombinant; tags: N-terminal GST; dsDNA, one strand shown
In short: as §1

ETV1, sequence (P50549 whole entry): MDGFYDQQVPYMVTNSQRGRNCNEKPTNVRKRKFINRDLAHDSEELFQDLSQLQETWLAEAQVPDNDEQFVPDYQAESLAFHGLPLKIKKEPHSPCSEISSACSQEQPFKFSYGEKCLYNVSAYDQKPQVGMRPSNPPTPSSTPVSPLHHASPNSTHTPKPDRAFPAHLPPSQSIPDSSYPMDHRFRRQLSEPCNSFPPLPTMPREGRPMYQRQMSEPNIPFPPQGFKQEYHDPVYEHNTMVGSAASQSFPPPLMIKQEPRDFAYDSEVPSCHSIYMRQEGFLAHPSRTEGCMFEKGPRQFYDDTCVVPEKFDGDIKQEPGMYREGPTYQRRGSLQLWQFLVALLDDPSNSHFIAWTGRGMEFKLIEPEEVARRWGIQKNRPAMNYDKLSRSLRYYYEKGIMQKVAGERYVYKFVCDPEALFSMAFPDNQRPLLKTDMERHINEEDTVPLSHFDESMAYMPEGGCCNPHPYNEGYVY
ELF4, sequence (Q99607 whole entry): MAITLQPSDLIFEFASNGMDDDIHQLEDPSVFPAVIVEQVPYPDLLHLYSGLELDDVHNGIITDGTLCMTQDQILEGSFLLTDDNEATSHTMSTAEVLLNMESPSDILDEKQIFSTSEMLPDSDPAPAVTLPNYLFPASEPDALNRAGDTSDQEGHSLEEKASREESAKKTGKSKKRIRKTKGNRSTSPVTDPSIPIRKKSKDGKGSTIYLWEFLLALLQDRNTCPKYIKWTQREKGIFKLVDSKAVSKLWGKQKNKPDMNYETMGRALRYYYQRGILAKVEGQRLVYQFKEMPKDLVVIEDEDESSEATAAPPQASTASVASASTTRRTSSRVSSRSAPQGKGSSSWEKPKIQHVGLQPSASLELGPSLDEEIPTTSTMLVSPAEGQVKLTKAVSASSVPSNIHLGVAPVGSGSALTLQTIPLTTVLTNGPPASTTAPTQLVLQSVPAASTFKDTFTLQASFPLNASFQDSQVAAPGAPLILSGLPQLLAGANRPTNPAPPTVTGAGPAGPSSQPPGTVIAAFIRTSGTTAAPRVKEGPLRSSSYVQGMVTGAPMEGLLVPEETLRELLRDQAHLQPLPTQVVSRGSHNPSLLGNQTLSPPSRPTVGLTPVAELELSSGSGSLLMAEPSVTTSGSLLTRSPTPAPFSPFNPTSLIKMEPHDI
ETV5, sequence (P41161 whole entry): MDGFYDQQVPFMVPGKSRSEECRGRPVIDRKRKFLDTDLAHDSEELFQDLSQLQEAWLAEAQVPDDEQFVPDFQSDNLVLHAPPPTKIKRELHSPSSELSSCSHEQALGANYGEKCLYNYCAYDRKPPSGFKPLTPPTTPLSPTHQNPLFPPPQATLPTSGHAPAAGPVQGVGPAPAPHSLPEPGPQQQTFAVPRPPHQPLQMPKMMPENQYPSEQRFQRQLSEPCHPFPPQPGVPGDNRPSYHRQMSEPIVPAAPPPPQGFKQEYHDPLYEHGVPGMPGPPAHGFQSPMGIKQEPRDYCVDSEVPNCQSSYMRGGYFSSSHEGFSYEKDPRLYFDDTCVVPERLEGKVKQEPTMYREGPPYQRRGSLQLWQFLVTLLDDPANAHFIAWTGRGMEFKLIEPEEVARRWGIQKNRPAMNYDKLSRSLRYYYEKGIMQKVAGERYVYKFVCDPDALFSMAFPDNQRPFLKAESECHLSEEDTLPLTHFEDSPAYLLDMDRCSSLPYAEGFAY
CRX, sequence (O43186 whole entry): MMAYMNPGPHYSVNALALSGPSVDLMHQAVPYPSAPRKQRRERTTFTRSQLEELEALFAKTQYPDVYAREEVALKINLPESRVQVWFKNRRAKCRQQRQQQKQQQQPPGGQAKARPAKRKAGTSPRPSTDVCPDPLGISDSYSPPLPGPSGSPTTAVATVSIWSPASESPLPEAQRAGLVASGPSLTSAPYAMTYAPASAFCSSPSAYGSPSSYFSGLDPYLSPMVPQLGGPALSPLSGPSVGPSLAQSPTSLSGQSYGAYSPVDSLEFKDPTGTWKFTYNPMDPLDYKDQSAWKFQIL
ETV6, sequence (P41212 whole entry): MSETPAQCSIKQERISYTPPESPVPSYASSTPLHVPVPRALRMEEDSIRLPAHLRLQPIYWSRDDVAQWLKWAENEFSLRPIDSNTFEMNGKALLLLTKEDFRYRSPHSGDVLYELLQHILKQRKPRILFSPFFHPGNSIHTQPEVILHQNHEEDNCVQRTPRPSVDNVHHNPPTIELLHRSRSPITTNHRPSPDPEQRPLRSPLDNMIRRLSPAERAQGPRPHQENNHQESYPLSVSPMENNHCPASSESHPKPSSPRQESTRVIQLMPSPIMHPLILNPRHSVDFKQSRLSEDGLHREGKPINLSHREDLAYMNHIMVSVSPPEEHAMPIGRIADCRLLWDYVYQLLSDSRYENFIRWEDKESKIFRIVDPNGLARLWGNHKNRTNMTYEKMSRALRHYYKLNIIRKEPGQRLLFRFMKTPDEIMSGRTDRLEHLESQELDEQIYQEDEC
HSF1, sequence (Q00613 whole entry): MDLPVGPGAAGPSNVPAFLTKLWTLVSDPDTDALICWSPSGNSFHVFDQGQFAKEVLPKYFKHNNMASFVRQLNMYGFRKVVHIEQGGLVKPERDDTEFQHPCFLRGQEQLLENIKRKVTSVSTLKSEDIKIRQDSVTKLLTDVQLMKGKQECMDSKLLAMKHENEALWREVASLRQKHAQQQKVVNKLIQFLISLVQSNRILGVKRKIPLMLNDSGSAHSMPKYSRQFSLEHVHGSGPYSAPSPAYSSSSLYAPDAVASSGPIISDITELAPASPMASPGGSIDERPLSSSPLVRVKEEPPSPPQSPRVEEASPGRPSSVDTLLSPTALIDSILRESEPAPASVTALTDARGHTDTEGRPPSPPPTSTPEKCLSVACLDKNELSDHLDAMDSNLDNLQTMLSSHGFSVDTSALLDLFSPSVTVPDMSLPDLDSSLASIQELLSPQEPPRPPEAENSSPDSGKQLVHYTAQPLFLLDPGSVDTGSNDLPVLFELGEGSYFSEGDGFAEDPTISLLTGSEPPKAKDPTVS

Question: What does the source list for CTAACT?
Answer: binding signal (FEV): 1.34 fold enrichment (6-mer frequency, TF over GST control); binding signal (ETV5): 1.34 fold enrichment (6-mer frequency, TF over GST control); binding signal (HSF1): 1.19 fold enrichment (6-mer frequency, TF over GST control); binding signal (SPIC): 1.31 fold enrichment (6-mer frequency, TF over GST control); binding signal (ELF4): 1.4 fold enrichment (6-mer frequency, TF over GST control); binding signal (ELK4): 1.36 fold enrichment (6-mer frequency, TF over GST control); binding signal (ETV2): 1.27 fold enrichment (6-mer frequency, TF over GST control); binding signal (ELF3): 1.21 fold enrichment (6-mer frequency, TF over GST control); binding signal (CRX): 1.21 fold enrichment (6-mer frequency, TF over GST control); binding signal (ETV1): 1.28 fold enrichment (6-mer frequency, TF over GST control); binding signal (ERF): 1.32 fold enrichment (6-mer frequency, TF over GST control); binding signal (ETV3L): 1.19 fold enrichment (6-mer frequency, TF over GST control); binding signal (ETS2): 1.35 fold enrichment (6-mer frequency, TF over GST control); binding signal (SPDEF): 1.24 fold enrichment (6-mer frequency, TF over GST control); binding signal (ETV7): 1.29 fold enrichment (6-mer frequency, TF over GST control); binding signal (ELF5): 1.21 fold enrichment (6-mer frequency, TF over GST control); binding signal (ETV3): 1.24 fold enrichment (6-mer frequency, TF over GST control); binding signal (ETV6): 1.29 fold enrichment (6-mer frequency, TF over GST control)

From article PMC7862700, “An all-to-all approach to the identification of sequence-specific readers for epigenetic DNA modifications on cytosine”
